# According to PubChem BioAssay (NCI):
# This is part of a sample that, as a whole, favours compounds with a hit. Of some 83,000 tested, about 20% had one in any assay.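 Negative percent growth values reflect cell death: -40 means 40% of the cells present at the start died, and -100 means all died.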 The source made the active and inactive calls. The calls were made as follows: active = growth percent below 10; inactive = the rest.
# Test system: OVCAR-3 ovarian
# Experiment: NCI-60 one-dose screen, 48 h (100 = growth as untreated, 0 = no growth, -100 = all killed)
# Conditions: 10 µM
row,SMILES,growth
1,COc1ccc(-c2onc(N)c2-c2cc(OC)c3c(c2)OCO3)cc1,-1.21% (active)
2,C[C@]12CC[C@@H]3c4ccc(O)cc4CC[C@H]3[C@@H]1CC[C@@H]2NS(=O)(=O)c1ccc(C(F)(F)F)cc1,35.4% (inactive)
3,O=C(CSc1nnc(-c2ccc(Cl)cc2)o1)Nc1ccc(C(=O)/C=C/c2ccc(Cl)cc2)cc1,103% (inactive)
4,Cc1cc(CCNC=O)c(C)c2c1sc1ccccc12,111% (inactive)
5,COc1cc2cc(Oc3ccc(NC(=O)c4ccc(Cl)c(C(F)(F)F)c4)cc3)c(C)nc2cc1OC,0% (active)
6,CC(C)(C)c1ccc(S(=O)(=O)N[C@H]2CC[C@H]3[C@@H]4CCc5cc(O)ccc5[C@H]4CC[C@]23C)cc1,37.3% (inactive)
7,COc1cc2cc(Oc3ccc(NC(=O)c4cccc(C(F)(F)F)c4)cc3)c(C)nc2cc1OC,15% (inactive)
8,COc1ccc(/C=C2\CCCC3=C2NC(N)=NC3c2ccc(OC)c(OC)c2)cc1OC (stereo not given),10.8% (inactive)
9,Cc1c(Cl)cccc1NC(=O)CN1CCOCC1,107% (inactive)
10,CC(C)(C)OC(=O)N1CCc2c(sc3ncnc(N/N=C/c4ccc(Br)cc4)c23)C1,86.4% (inactive)
11,CCCCc1oc2ccccc2c1C(=O)c1cc(I)c(OCCN(CC)CC)c(I)c1,12% (inactive)
12,CCc1c2c(nc3ccc(OC(=O)N4CCC(N5CCCCC5)CC4)cc13)-c1cc3c(c(=O)n1C2)COC(=O)[C@]3(O)CC,33% (inactive)
13,NS(=O)(=O)Oc1ccc(-c2ccc3sccc3c2)cc1,106% (inactive)
14,O=C(Nc1ccc(OS(=O)(=O)c2ccccc2)cc1)C1CCCCC1,95% (inactive)
15,S=c1cnc2ccccc2[nH]1,106% (inactive)
16,COc1cc(-c2nn(-c3cccc(NC(=O)NCCNC(=O)c4cccc(C(F)(F)F)c4)c3)cc2-c2ccncc2)ccc1Cl,16.2% (inactive)
17,C[C@@H](O)[C@H]1C(=O)N2C(C(=O)O)=C(SCCN=CN)C[C@H]12,-15% (active)
18,CC[C@@H](C(=O)[C@@H](C)[C@@H](O)[C@H](C)[C@@H]1O[C@@H]([C@@H](CC)C(=O)O)CC[C@@H]1C)C1O[C@]2(C=CC(=O)[C@]3(CC[C@@](C)([C@H]4CC[C@](O)(CC)[C@H](C)O4)O3)O2)[C@H](C)C[C@@H]1C (stereo not given in full),27.2% (inactive)
19,CCC(c1ccc(OC)cc1)C(CC)c1ccc(O)c(CN2CCN(C)CC2)c1 (stereo not given),79.8% (inactive)
20,COc1ccc(C(=O)N2C=Cc3ccccc3C2C#N)cc1 (stereo not given),105% (inactive)

row,SMILES,growth
1,Cc1cc(SC#N)cc(C(C)(C)C)c1O,95% (inactive)
2,COc1ccc(-c2n[nH]nc2-c2cc(OC)c3c(c2OC)OCO3)cc1,-11.5% (active)
3,CN1C(C(=O)Nc2ccccn2)=C(O)c2sc(Cl)cc2S1(=O)=O,105% (inactive)
4,Clc1ccc2c(c1)C(N1CCNCC1)=Nc1ccccc1O2,46.6% (inactive)
5,CC(C)(C)c1ccc(S(=O)(=O)N[C@H]2CC[C@H]3[C@@H]4CCc5cc(O)c([N+](=O)[O-])cc5[C@H]4CC[C@]23C)cc1,53.7% (inactive)
6,COc1cc(-c2csc(NC(=O)Nc3ccc(Cl)c(C(F)(F)F)c3)n2)cc(OC)c1OC,-19% (active)
7,Brc1ccc2c(c1)-c1ccccc1C1=NCCN12,-32.7% (active)
8,CC(C)N(CCOc1cccc(-c2nc3sccn3c2-c2ccnc(S(C)(=O)=O)n2)c1)C(C)C,90.6% (inactive)
9,Cc1ccc(/C=C/C(=O)C(=O)/C=C/c2ccc(C)cc2)cc1,112% (inactive)
10,O=C(Nc1cc(Cl)cc2c1-c1ccc(Cl)cc1C2O)C(Cl)Cl (stereo not given),97.3% (inactive)
11,COc1cc(Cc2cc(-c3ccccc3)n[nH]c2=O)cc(OC)c1OC,47.2% (inactive)
12,Cc1cc(C(C#N)c2ccc(Cl)cc2)c(Cl)cc1NC(=O)c1cc(I)cc(I)c1O (stereo not given),32.6% (inactive)
13,C/C=C/C1=CN2C(=O)c3cc(OC4OC(C)C(NC)C(C)(O)C4O)c(C)c(O)c3N=C[C@@H]2C1 (stereo not given in full),-4.33% (active)
14,CNC(=O)c1c(I)c(NC(C)=O)c(I)c(C(=O)O)c1I,111% (inactive)
15,COc1ccc(Nc2cnc3cc(NS(=O)(=O)c4ccc(C)cc4)ccc3n2)cc1,79.8% (inactive)
16,COc1cc(-c2nn(-c3ccc(NC(=O)NCCCNC(=O)c4ccccc4)cc3)cc2-c2ccncc2)ccc1Cl,20.6% (inactive)
17,OCC1OC(n2ccc3c(NO)ncnc32)C(O)C1O (stereo not given),-31.7% (active)
18,C[C@]12CC[C@@H]3c4ccc(OS(=O)(=O)O)cc4CC[C@H]3[C@@H]1CC[C@@H]2NS(=O)(=O)c1ccc(-c2ccccc2)cc1,52.6% (inactive)
19,CCN1CCN(CCC(=O)Nc2cccc(-n3cc(-c4ccncc4)c(-c4ccc(Cl)c(OC)c4)n3)c2)CC1,7.41% (active)
20,COc1ccc(-c2nnc(SCC(=O)Nc3ccc(C(=O)/C=C/c4ccccc4)cc3)n2-c2ccccc2)cc1OC,88.8% (inactive)
